Active and inactive are the calls of the source.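 The calls were made as follows: active = blocks over 70% of labeled estradiol binding at 10 µM, or over a set limit at 100 nM; inactive = the rest.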

In this assay the target is Estrogen receptor beta (Homo sapiens) (UniProt Q92731). The assay is described as follows: displacement of fluorescent estrogen from ERbeta – cell-based, Cos7 ERbeta-GFP, flow cytometry, primary screen (AID 1210).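 Also: 0% = DMSO vehicle wells and 100% = complete loss of labeled estradiol signal.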 Particulars: fluorescent estrogen binding, at 10 µM, hits give high values. (In flow cytometry, cells or beads pass a laser one at a time.)
Sequence of Estrogen receptor beta (Homo sapiens) (Q92731 whole entry, looked up): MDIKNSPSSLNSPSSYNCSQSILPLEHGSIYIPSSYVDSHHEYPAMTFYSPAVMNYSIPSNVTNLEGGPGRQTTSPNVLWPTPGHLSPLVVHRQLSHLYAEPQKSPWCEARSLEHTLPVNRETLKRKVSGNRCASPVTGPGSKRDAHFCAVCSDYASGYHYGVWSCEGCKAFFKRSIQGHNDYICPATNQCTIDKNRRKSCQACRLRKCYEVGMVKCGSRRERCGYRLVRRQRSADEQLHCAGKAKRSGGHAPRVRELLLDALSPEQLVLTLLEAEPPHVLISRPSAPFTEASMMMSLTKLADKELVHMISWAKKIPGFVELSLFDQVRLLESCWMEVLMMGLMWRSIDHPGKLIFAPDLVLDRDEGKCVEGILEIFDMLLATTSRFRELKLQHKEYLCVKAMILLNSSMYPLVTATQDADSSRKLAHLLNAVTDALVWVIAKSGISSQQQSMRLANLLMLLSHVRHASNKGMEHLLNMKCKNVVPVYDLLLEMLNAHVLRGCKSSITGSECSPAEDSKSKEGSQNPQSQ
Turning to `O=C(O)c1ccc2c(c1)C1C(Cl)C(Sc3ccccc3[N+](=O)[O-])CC1C(c1cccc([N+](=O)[O-])c1)N2` (stereo not given), the inhibition (usually how much of the control response was suppressed) is 0% (inactive).
`COc1ccc(Cn2c(N)c(C(=O)NCc3ccco3)c3nc4ccccc4nc32)cc1`: the inhibition is 64% (inactive).
On to `O=C1C2CCN(CC2)C1Cc1ccc(O)cc1` (stereo not given), for which the inhibition is 19% (inactive).
With `COc1ccc(CC2NCCc3cc(OC)c(OC)cc32)cc1OC` (stereo not given), the inhibition is 10% (inactive).
With `CC1(C)CC(CCNCc2ccc3c(c2)OCO3)(Cc2ccccc2)CCO1` (stereo not given), the inhibition was 16% (inactive).
As for `CC(=O)c1ccc2c(c1)C1C(Cl)C(Sc3ccccc3[N+](=O)[O-])CC1C(c1ccccc1[N+](=O)[O-])N2` (stereo not given), the inhibition is 36% (inactive).
For the compound `O=C(O)c1cccc2c1NC(C(=O)O)C1CC(Sc3ccccc3[N+](=O)[O-])C(Cl)C21` (stereo not given), the inhibition is 0% (inactive).
Consider `Cc1ccc(S(=O)(=O)Cc2ccc(C(=O)N3CCC4(CC3)OCCO4)o2)cc1`, for which the inhibition is 56% (inactive).
Take `NC(=O)c1ccc(N=Nc2c(O)[nH]c(=O)[nH]c2=O)cc1`: the inhibition was 11% (inactive).
On to `COc1cc2c(cc1OC)CC(C)(C)NC2`, for which the inhibition was 11% (inactive).
Consider `COc1ccc(C2(CN)CCCC2)cc1`, for which the inhibition was 5% (inactive).
For `Cc1ccc2c(c1Cl)NC(C(=O)O)C1CC(Sc3ccccc3[N+](=O)[O-])C(Cl)C21` (stereo not given), the inhibition was 21% (inactive).
With `C[C@H]1CCC[C@@H](O)CCC/C=C/c2cc(O)cc(O)c2C(=O)O1`, the inhibition is 71% (active).
Turning to `CC(=O)c1ccc2c(c1)C1C(Cl)C(Sc3ccccc3[N+](=O)[O-])CC1C(C(=O)O)N2` (stereo not given), the inhibition is 34% (inactive).
Turning to `N=c1c[n+](CCc2ccc(O)cc2)[n-]o1`, the inhibition is 29% (inactive).
